Reference: ChEMBL document CHEMBL3988442, “University of Dundee, Small-Polar-MMV Screening Library” (2021)

Each compound was assayed against Shiga toxin 2 (Escherichia coli O157:H7) (UniProt P09385+P09386) (assay: E. coli 0.157:H7 Shiga Toxin SOP - stx2 screening assay). Conditions: 30 µM.
Type: functional
Set-up: scale not given: direction of the effect not stated beside the values

SMILES | Percent Effect [%]
CC(C)(C)n1cc(C(=O)N2CCCN(Cc3cccs3)CC2)cn1 | 35.3
CC(C)Cc1noc(CN2CCN(CCO)CC2)n1 | 25.7
O=C(c1ncccn1)N1C[C@H]2CCC[C@@]2(COCC2CCOCC2)C1 | -2.7
Cc1ncsc1C(=O)NC1CCN(CC(=O)N(C)c2ccccc2)CC1 | 34
CCn1c(Cn2cncn2)nnc1C1CCN(C(=O)CCSC)CC1 | 8.61
COCc1nc(C(=O)NS(=O)(=O)c2cc(F)ccc2F)cs1 | -51.5
Cc1ccc(CNCc2nnc3n2CC(C(F)(F)F)CC3)cc1 (stereo not given) | -16
O=C(Cc1ccc(F)cc1)N1CCCCC1c1ccn2ccnc2n1 (stereo not given) | 6.23
O=C(C1CCC1)N1CCN(Cc2ccsc2)[C@H]2CS(=O)(=O)C[C@H]21 | -39.6
CCc1nc2n(n1)CC(NCc1ncc(-c3ccccc3)o1)CC2 (stereo not given) | 9.14
CNc1cc2c(nn1)CCN(C(=O)c1cccc3c1OCO3)C2 | 1.76
CNC(=O)[C@H]1C[C@H]2OCC[C@H]2N(Cc2ccc(C)o2)C1 | -4.41
Cc1nc(CN2CCN(C(=O)c3sccc3C3CC3)CC2)cs1 | 13.6
CCN1CCN(C(=O)NCCOc2ccc3c(c2)OCO3)CC1 | -50
Cc1noc(C(C)C)c1C(=O)NCC(c1ccsc1)N(C)C (stereo not given) | -2.68
COc1cccc([C@@H]2CN(C(=O)c3ccc(C)cc3O)C[C@H]2C(=O)O)c1 | -5.94
Cc1cc(C)c(OCC(=O)NS(=O)(=O)c2c(C)noc2C)c(C)c1 | 21.6
CC(NC(=O)CCCOc1ccccc1Cl)c1ccncc1 (stereo not given) | -35
Cc1ncsc1C(=O)NC1CCN(CC(=O)N(C)C(C)(C)C#N)CC1 | 25.4
CN(Cc1cnn(C)c1)C(=O)NC1CCN(c2ncccn2)CC1 | 10.9

SMILES | Percent Effect [%]
CCNC(=O)CCc1c(C)nc2cc(O)nn2c1C | -21.5
CCc1ncc2c(n1)CN(Cc1nc(C)c(C)o1)CC2 | -23.6
CCN(C)c1ncnc2c1CCN(C(=O)N1CCCC1)CC2 | -30.9
COc1ccc(CC(=O)N(C)Cc2nnc3ccccn23)cc1 | 2.4
COc1cccc(COCC(O)CN2CC(n3cccn3)C2)c1 (stereo not given) | 16.5
Cc1nc(C)n(C2CCCN(C(=O)c3sccc3C3CC3)C2)n1 (stereo not given) | 10.4
COc1ccc(CCN2CCCC(Cn3nc(C)nc3C)C2)cc1 (stereo not given) | -52.1
O=C(NCC1CC1)[C@@H]1CCO[C@@H]2CCN(Cc3ccco3)C[C@H]21 | -6.74
CC1=Nc2c(c(=O)[nH]n2C2CCOCC2)C(c2cccc(Br)c2)S1 (stereo not given) | 15
COc1ccc2c(c1)CCN(CCC(=O)NC1CCCCC1)CC2 | -9.64
Cc1ccn(-c2ccccc2NCc2ccccn2)n1 | 4.81
CC(OCC1CC1)C(=O)N1CCCN(Cc2nccn2C)CC1 (stereo not given) | -20.4
CCn1ccnc1CN1CCCN(C(=O)c2sccc2C#N)CC1 | 2.81
CNC(=O)CC1CCN(Cc2nc(-c3cccc(Cl)c3)oc2C)CC1 | -21.3
Cc1cccc(CN(C)Cc2nc3c(cnn3C)c(=O)[nH]2)c1 | 35.9
Cc1noc(C)c1C(=O)NCC(C)N(C)C (stereo not given) | 30.6
CS(=O)(=O)NCc1nnc2n1CCN(Cc1cccs1)C2 | 3.79
O=C(C1CCOC1)N1CC[C@@H](O)[C@@H]1Cc1ccccc1 (stereo not given in full) | -16.7
O=C(CCNc1ncccn1)NCCOc1ccc2c(c1)CCC2 | 35.6
COc1ccc2c(c1)OCC(CNC(=O)c1ccc(=O)n(C)c1)C2 (stereo not given) | 0.424
